Each molecule was assayed on Serratia 1 (Serratia sp. 2015-2462-01) (assay: relative growth (AUC of 72 h growth curve relative to DMSO control, dAUC) (ratio); higher = more growth (less inhibition), active = hit call of the paper). Settings: 20 µM;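 active = growth AUC significantly below the DMSO wells by Dunnett test; inactive = the rest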.
Method in brief: (§1)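 Relative growth (dAUC) is the spline-integrated area under the growth curve divided by the mean of the DMSO-only control wells. Cultures were isolates from Icelandic stream sediments and Silwood Park soil, plus whole sediment communities, grown to carrying capacity in Luria–Bertani medium and diluted 1:100 into 96-well plates containing each chemical at 20 µM (1% DMSO). A600 was read hourly for 72 h on a plate reader, with brief shaking before each read, and values were averaged over three biological replicates.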

Row | Structure (SMILES) | relative growth
1 | Nc1c([N+](=O)[O-])ccc(Oc2ccccc2)c1Cl | 0.946 (inactive)
2 | C/C(=N\C#N)N(C)Cc1ccc(Cl)nc1 | 0.976 (inactive)
3 | CCC(C)(C)C(=O)OC1=C(c2ccc(Cl)cc2Cl)C(=O)OC12CCCCC2 | 0.978 (inactive)
4 | CC1(C)CON(Cc2ccccc2Cl)C1=O | 0.94 (inactive)
5 | CC[C@H](C)[C@H]1O[C@]2(C=C[C@@H]1C)C[C@@H]1C[C@@H](C/C=C(\C)[C@@H](O[C@H]3C[C@H](OC)[C@@H](O[C@H]4C[C@H](OC)[C@@H](O)[C@H](C)O4)[C@H](C)O3)[C@@H](C)/C=C/C=C3\CO[C@@H]4[C@H](O)C(C)=C[C@@H](C(=O)O1)[C@]34O)O2.CO[C@H]1C[C@H](O[C@H]2[C@H](C)O[C@@H](O[C@@H]3/C(C)=C/C[C@@H]4C[C@@H](C[C@]5(C=C[C@H](C)[C@@H](C(C)C)O5)O4)OC(=O)[C@@H]4C=C(C)[C@@H](O)[C@H]5OC/C(=C\C=C\[C@@H]3C)[C@]54O)C[C@@H]2OC)O[C@@H](C)[C@@H]1O | 0.958 (inactive)
6 | CCC(CC)Nc1c([N+](=O)[O-])cc(C)c(C)c1[N+](=O)[O-] | 0.929 (inactive)
7 | Cc1c(COC(=O)[C@@H]2[C@H](/C=C(\Cl)C(F)(F)F)C2(C)C)cccc1-c1ccccc1 (racemic) | 1.01 (inactive)
8 | CS(=O)(=O)c1ccc(C(=O)C2C(=O)CCCC2=O)c([N+](=O)[O-])c1 | 1 (inactive)
9 | N#Cc1cc(Br)c(O)c(Br)c1 | 0.998 (inactive)
10 | CNC(=O)CSP(=S)(OC)OC | 0.96 (inactive)
11 | COP(=S)(OC)SCN1C(=O)c2ccccc2C1=O | 0.972 (inactive)
12 | OC(Cn1cncn1)(c1ccc(F)cc1)c1ccccc1F (centres undefined) | 0.991 (inactive)
13 | CN1COCN(Cc2cnc(Cl)s2)/C1=N\[N+](=O)[O-] | 0.99 (inactive)
14 | N#CC(CCc1ccc(Cl)cc1)(Cn1cncn1)c1ccccc1 (centres undefined) | 0.921 (inactive)
15 | CCSC(C)CC1CC(=O)C(/C(CC)=N/OC/C=C/Cl)=C(O)C1 (mixture of isomers) | 0.973 (inactive)
16 | CCCCc1c(C)nc(NCC)nc1OS(=O)(=O)N(C)C | 0.96 (inactive)
17 | CCCN(CCC)C(=O)SCc1ccccc1 | 0.998 (inactive)
18 | O=C(O)COc1ccc(Cl)cc1Cl | 0.96 (inactive)
19 | O=C1C2(Cl)C3(Cl)C4(Cl)C(Cl)(Cl)C5(Cl)C3(Cl)C1(Cl)C5(Cl)C24Cl (centres undefined) | 0.909 (inactive)

Row | Structure (SMILES) | relative growth
20 | Nc1c(Cl)c(F)nc(OCC(=O)O)c1Cl | 0.996 (inactive)
21 | Cc1cccc2sc3nncn3c12 | 0.947 (inactive)
22 | O=C(O)CNCP(=O)(O)O | 1.01 (inactive)
23 | CCNC(=O)NC(=O)/C(C#N)=N/OC | 1 (inactive)
24 | Cc1cc(C2CC2)nc(Nc2ccccc2)n1 | 0.969 (inactive)
25 | COP(=O)(NC(C)=O)SC (centres undefined) | 0.992 (inactive)
26 | Cc1nnc(-c2ccccc2)c(=O)n1N | 0.966 (inactive)
27 | Clc1ccc(C(c2ccc(Cl)cc2)C(Cl)(Cl)Cl)cc1 | 1.05 (inactive)
28 | O=C(Nc1ccc(F)cc1F)c1cccnc1Oc1cccc(C(F)(F)F)c1 | 1.02 (inactive)
29 | N#Cc1sc2c(=O)c3ccccc3c(=O)c=2sc1C#N | 0.862 (inactive)
30 | CC[C@H](C)C1O[C@]2(C=C[C@@H]1C)C[C@@H]1C[C@@H](C/C=C(\C)[C@@H](O[C@H]3C[C@H](OC)[C@@H](O[C@H]4C[C@H](OC)[C@H](NC)[C@H](C)O4)[C@H](C)O3)[C@@H](C)/C=C/C=C3\CO[C@@H]4[C@H](O)C(C)=C[C@@H](C(=O)O1)[C@]34O)O2 (some centres undefined) | 1.16
31 | CNC(=O)Oc1cccc2ccccc12 | 0.932 (inactive)
32 | COP(N)(=O)SC (centres undefined) | 0.965 (inactive)
33 | COC(=O)NC(=S)Nc1ccccc1NC(=S)NC(=O)OC | 0.987 (inactive)
34 | COP(=O)(OC)OC=C(Cl)Cl | 0.96 (inactive)
35 | CC(C)N(C(=O)COc1nnc(C(F)(F)F)s1)c1ccc(F)cc1 | 0.984 (inactive)
36 | CCc1cc(C)cc(CC)c1-c1c(OC(=O)C(C)(C)C)n2n(c1=O)CCOCC2 | 0.972 (inactive)
37 | CNC(=O)ON=C(C)SC | 0.936 (inactive)

Each molecule was assayed on Sphingomonas 2 (Sphingomonas sp.) in the same assay as above. Settings: 20 µM.
Method in brief: as §1

Row | Structure (SMILES) | relative growth
38 | Nc1c([N+](=O)[O-])ccc(Oc2ccccc2)c1Cl | 0.871 (inactive)
39 | C/C(=N\C#N)N(C)Cc1ccc(Cl)nc1 | 1.03 (inactive)
40 | CCC(C)(C)C(=O)OC1=C(c2ccc(Cl)cc2Cl)C(=O)OC12CCCCC2 | 1 (inactive)
41 | CC1(C)CON(Cc2ccccc2Cl)C1=O | 1.15 (inactive)
42 | CC[C@H](C)[C@H]1O[C@]2(C=C[C@@H]1C)C[C@@H]1C[C@@H](C/C=C(\C)[C@@H](O[C@H]3C[C@H](OC)[C@@H](O[C@H]4C[C@H](OC)[C@@H](O)[C@H](C)O4)[C@H](C)O3)[C@@H](C)/C=C/C=C3\CO[C@@H]4[C@H](O)C(C)=C[C@@H](C(=O)O1)[C@]34O)O2.CO[C@H]1C[C@H](O[C@H]2[C@H](C)O[C@@H](O[C@@H]3/C(C)=C/C[C@@H]4C[C@@H](C[C@]5(C=C[C@H](C)[C@@H](C(C)C)O5)O4)OC(=O)[C@@H]4C=C(C)[C@@H](O)[C@H]5OC/C(=C\C=C\[C@@H]3C)[C@]54O)C[C@@H]2OC)O[C@@H](C)[C@@H]1O | 0.717 (inactive)
43 | CCC(CC)Nc1c([N+](=O)[O-])cc(C)c(C)c1[N+](=O)[O-] | 0.998 (inactive)
44 | Cc1c(COC(=O)[C@@H]2[C@H](/C=C(\Cl)C(F)(F)F)C2(C)C)cccc1-c1ccccc1 (racemic) | 1.07 (inactive)
45 | CS(=O)(=O)c1ccc(C(=O)C2C(=O)CCCC2=O)c([N+](=O)[O-])c1 | 1.1 (inactive)
46 | N#Cc1cc(Br)c(O)c(Br)c1 | 1.06 (inactive)
47 | CNC(=O)CSP(=S)(OC)OC | 1.07 (inactive)
48 | COP(=S)(OC)SCN1C(=O)c2ccccc2C1=O | 1.01 (inactive)
49 | OC(Cn1cncn1)(c1ccc(F)cc1)c1ccccc1F (centres undefined) | 1.03 (inactive)
50 | CN1COCN(Cc2cnc(Cl)s2)/C1=N\[N+](=O)[O-] | 1.05 (inactive)
51 | N#CC(CCc1ccc(Cl)cc1)(Cn1cncn1)c1ccccc1 (centres undefined) | 1.08 (inactive)
52 | CCSC(C)CC1CC(=O)C(/C(CC)=N/OC/C=C/Cl)=C(O)C1 (mixture of isomers) | 1.18 (inactive)
53 | CCCCc1c(C)nc(NCC)nc1OS(=O)(=O)N(C)C | 0.969 (inactive)
54 | CCCN(CCC)C(=O)SCc1ccccc1 | 1.06 (inactive)
55 | O=C(O)COc1ccc(Cl)cc1Cl | 1.04 (inactive)
56 | O=C1C2(Cl)C3(Cl)C4(Cl)C(Cl)(Cl)C5(Cl)C3(Cl)C1(Cl)C5(Cl)C24Cl (centres undefined) | 0.382 (active)

Row | Structure (SMILES) | relative growth
57 | Nc1c(Cl)c(F)nc(OCC(=O)O)c1Cl | 1.11 (inactive)
58 | Cc1cccc2sc3nncn3c12 | 0.944 (inactive)
59 | O=C(O)CNCP(=O)(O)O | 1.02 (inactive)
60 | CCNC(=O)NC(=O)/C(C#N)=N/OC | 0.919 (inactive)
61 | Cc1cc(C2CC2)nc(Nc2ccccc2)n1 | 0.951 (inactive)
62 | COP(=O)(NC(C)=O)SC (centres undefined) | 0.94 (inactive)
63 | Cc1nnc(-c2ccccc2)c(=O)n1N | 1 (inactive)
64 | Clc1ccc(C(c2ccc(Cl)cc2)C(Cl)(Cl)Cl)cc1 | 0.0545 (active)
65 | O=C(Nc1ccc(F)cc1F)c1cccnc1Oc1cccc(C(F)(F)F)c1 | 1.16 (inactive)
66 | N#Cc1sc2c(=O)c3ccccc3c(=O)c=2sc1C#N | 1.01 (inactive)
67 | CC[C@H](C)C1O[C@]2(C=C[C@@H]1C)C[C@@H]1C[C@@H](C/C=C(\C)[C@@H](O[C@H]3C[C@H](OC)[C@@H](O[C@H]4C[C@H](OC)[C@H](NC)[C@H](C)O4)[C@H](C)O3)[C@@H](C)/C=C/C=C3\CO[C@@H]4[C@H](O)C(C)=C[C@@H](C(=O)O1)[C@]34O)O2 (some centres undefined) | 0.373 (active)
68 | CNC(=O)Oc1cccc2ccccc12 | 0.986 (inactive)
69 | COP(N)(=O)SC (centres undefined) | 0.675 (inactive)
70 | COC(=O)NC(=S)Nc1ccccc1NC(=S)NC(=O)OC | 1.01 (inactive)
71 | COP(=O)(OC)OC=C(Cl)Cl | 0.823 (inactive)
72 | CC(C)N(C(=O)COc1nnc(C(F)(F)F)s1)c1ccc(F)cc1 | 1.09 (inactive)
73 | CCc1cc(C)cc(CC)c1-c1c(OC(=O)C(C)(C)C)n2n(c1=O)CCOCC2 | 1.06 (inactive)
74 | CNC(=O)ON=C(C)SC | 0.978 (inactive)
